Activity calls are given as the source filed them. Rule for the calls: active = hit-call score of the fitted dose curve at least 0.9, where 1 is the maximum; inactive = score below 0.9.
Experiments:
Conditions in all cases: mRNA level, 48 h; actives raise or lower the signal
[1] = read-out: Cytochrome P450 (CYP1A2), CYP1A2 (gene 1544); assay: LTEA_HepaRG_CYP1A2: Life Technologies and Expression Analysis (LTEA) Assay for Cytochrome P450 (CYP1A2) using HepaRG (AID 2283479)
How it was run: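 In duplicate wells, HepaRG cultures maintained in 0.5% DMSO were treated 48 h across an 8-point, half-log series topping at 100 uM; phenobarbital (1 mM) served as induction control. Expression was read by qRT-PCR.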

[2] = read-out: cysteine-aspartic acid protease (CASP8), CASP8 (gene 841); assay: LTEA_HepaRG_CASP8: Life Technologies and Expression Analysis (LTEA) Assay for cysteine-aspartic acid protease (CASP8) using HepaRG (AID 2283480)
How it was run: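 HepaRG, 48 h exposure, duplicate wells; 8 conc, half-log from 100 uM, 0.5% DMSO. Serum-free induction medium. CASP8 mRNA by TaqMan qRT-PCR, norm. ACTB/GAPDH/POLR2A; gain/loss fitted vs DMSO.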

[3] = read-out: Cytochrome P450 (CYP2B6), CYP2B6 (gene 1555); assay: LTEA_HepaRG_CYP2B6: Life Technologies and Expression Analysis (LTEA) Assay for Cytochrome P450 (CYP2B6) using HepaRG (AID 2283481)
How it was run: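 Human HepaRG, 48 h dosing, 0.5% DMSO vehicle, top dose 100 uM. CYP2B6 transcript by qRT-PCR, housekeeping-normalized, bidirectional curve fit.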

[4] = read-out: Cytochrome P450 2C19 (Homo sapiens) (UniProt P33261); assay: LTEA_HepaRG_CYP2C19: Life Technologies and Expression Analysis (LTEA) Assay for CYP2C19 using HepaRG (AID 2283482)
How it was run: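 Endpoint: CYP2C19 mRNA change, bidirectional fit vs 0.5% DMSO. Cells: HepaRG, 48 h exposure, eight-point series topping at 100 uM. Quantitation: qRT-PCR normalized to ACTB, GAPDH, POLR2A.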

CYP2C8 (gene 1558) = assay: LTEA_HepaRG_CYP2C8: Life Technologies and Expression Analysis (LTEA) Assay for CYP2C8 using HepaRG (AID 2283483)
How it was run: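 CYP2C8 mRNA induction or loss, by qRT-PCR normalized to ACTB/GAPDH/POLR2A, is read in HepaRG cells after 48 h treatment. Concentrations run from 100 uM down in half-log dilutions, with 0.5% DMSO as vehicle and baseline.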

CYP2C9 (gene 1559) = assay: LTEA_HepaRG_CYP2C9: Life Technologies and Expression Analysis (LTEA) Assay for CYP2C9 using HepaRG (AID 2283484)
How it was run: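 Cells plated 48 h, switched to serum-free induction medium, then treated in duplicate for 48 h at eight concentrations (max 100 uM, 0.5% DMSO). RNA then analysed by qRT-PCR for CYP2C9; curves fitted in both directions relative to DMSO.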

CYP2E1 (gene 1571) = assay: LTEA_HepaRG_CYP2E1: Life Technologies and Expression Analysis (LTEA) Assay for CYP2E1 using HepaRG (AID 2283485)
How it was run: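 Human liver line HepaRG, plated 48 h, then serum-free induction medium + chemical x 48 h; 8-pt CRC from 100 uM, half-log, 0.5% DMSO, n=2. Readout: CYP2E1 mRNA qRT-PCR vs ACTB/GAPDH/POLR2A; bidirectional fit vs DMSO.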

CYP4A11 (gene 1579) = assay: LTEA_HepaRG_CYP4A11: Life Technologies and Expression Analysis (LTEA) Assay for CYP4A11 using HepaRG (AID 2283486)
How it was run: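 Human hepatic HepaRG cultures receive duplicate 48 h exposures across a concentration-response series topping at 100 uM. Expression changes in CYP4A11 are measured by qRT-PCR relative to DMSO controls.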

[5] = read-out: Cytochrome P450 3A4 (Homo sapiens) (UniProt P08684); assay: LTEA_HepaRG_CYP3A4: Life Technologies and Expression Analysis (LTEA) Assay for CYP3A4 using HepaRG (AID 2283487)
How it was run: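 HepaRG, 48 h exposure, 8-pt CRC from 100 uM (half-log), 0.5% DMSO, duplicates; serum-free induction medium. Readout: CYP3A4 mRNA, qRT-PCR, ACTB/GAPDH/POLR2A normalization. Bidirectional fit vs DMSO.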

[6] = read-out: DNA damage-inducible transcript 3 (DDIT3), DDIT3 (gene 1649); assay: LTEA_HepaRG_DDIT3: Life Technologies and Expression Analysis (LTEA) Assay for DNA damage-inducible transcript 3 (DDIT3) using HepaRG (AID 2283488)
How it was run: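 HepaRG plated 48 h, switched to serum-free induction medium, dosed 48 h (100 uM top, half-log, 8 pts, 0.5% DMSO, n=2); RNA isolated; DDIT3 by qRT-PCR; bidirectional curve fit vs DMSO.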

[7] = read-out: Pro-epidermal growth factor (Homo sapiens) (UniProt P01133); assay: LTEA_HepaRG_EGF: Life Technologies and Expression Analysis (LTEA) Assay for Epidermal growth factor (EGF) using HepaRG (AID 2283489)
How it was run: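 Concentration-response mRNA assay: HepaRG cells dosed 48 h (max 100 uM, 0.5% DMSO), EGF measured by qRT-PCR and normalized to ACTB/GAPDH/POLR2A.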

[8] = read-out: Early growth response protein 1 (EGR1) transcription factor, EGR1 (gene 1958); assay: LTEA_HepaRG_EGR1: Life Technologies and Expression Analysis (LTEA) Assay for Early growth response protein 1 (EGR1) transcription factor using HepaRG (AID 2283490)
How it was run: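 Read-out is EGR1 mRNA level by qRT-PCR, normalized to three housekeeping genes and analysed for gain or loss of signal against 0.5% DMSO. Source cells: human HepaRG, treated 48 h at up to 100 uM in half-log dilutions.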

[9] = read-out: Ezrin (EZR), EZR (gene 7430); assay: LTEA_HepaRG_EZR: Life Technologies and Expression Analysis (LTEA) Assay for Ezrin (EZR) using HepaRG (AID 2283491)
How it was run: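 Read-out is EZR transcript level by qRT-PCR, normalized to three housekeeping genes and fitted bidirectionally against the DMSO control. Human HepaRG cells received test chemicals for 48 h at eight half-log concentrations up to 100 uM in 0.5% DMSO.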

[10] = read-out: Cytochrome P450 3A7 (Homo sapiens) (UniProt P24462); assay: LTEA_HepaRG_CYP3A7: Life Technologies and Expression Analysis (LTEA) Assay for CYP3A7 using HepaRG (AID 2283492)
How it was run: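 qRT-PCR of CYP3A7 in HepaRG lysates after 48 h treatment; concentration-response (8 points, max 100 uM) analysed bidirectionally relative to 0.5% DMSO controls.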

CYP3A5 (gene 1577) = assay: LTEA_HepaRG_CYP3A5: Life Technologies and Expression Analysis (LTEA) Assay for CYP3A5 using HepaRG (AID 2283493)
How it was run: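 HepaRG plated 48 h, switched to serum-free induction medium, chemicals added 48 h (max 100 uM, half-log, 0.5% DMSO). RNA isolated; CYP3A5 by TaqMan qRT-PCR. Gain/loss vs DMSO.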

[11] = read-out: Cytochrome P450 4A22 (Homo sapiens) (UniProt Q5TCH4); assay: LTEA_HepaRG_CYP4A22: Life Technologies and Expression Analysis (LTEA) Assay for Cytochrome P450 4A22 (CYP4A22) using HepaRG (AID 2283495)
How it was run: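 Concentration-response (8 points, max 100 uM, 0.5% DMSO) in human HepaRG liver cells after 48 h exposure. CYP4A22 mRNA by TaqMan qRT-PCR with housekeeping-gene normalization.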

[12] = read-out: Cytochrome P450 7A1 (Homo sapiens) (UniProt P22680); assay: LTEA_HepaRG_CYP7A1: Life Technologies and Expression Analysis (LTEA) Assay for Cytochrome P450 7A1 (CYP7A1) using HepaRG (AID 2283496)
How it was run: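 HepaRG cells plated 48 h, then switched to serum-free induction medium and exposed in duplicate for 48 h to 8-point half-log series from 100 uM in 0.5% DMSO. CYP7A1 mRNA by qRT-PCR (TaqMan), normalized to ACTB/GAPDH/POLR2A; bidirectional fit versus DMSO.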

[13] = read-out: Glutathione S-Transferase (GSTA2), GSTA2 (gene 2939); assay: LTEA_HepaRG_GSTA2: Life Technologies and Expression Analysis (LTEA) Assay for Glutathione S-Transferase (GSTA2) using HepaRG (AID 2283497)
How it was run: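 HepaRG, 48 h dosing, 8-pt half-log CRC from 100 uM, 0.5% DMSO vehicle, n=2; RNA → Fluidigm TaqMan qRT-PCR; GSTA2 vs ACTB/GAPDH/POLR2A; gain/loss fit vs DMSO.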

[14] = read-out: Glutamate-cysteine ligase catalytic (GCLC), GCLC (gene 2729); assay: LTEA_HepaRG_GCLC: Life Technologies and Expression Analysis (LTEA) Assay for Glutamate-cysteine ligase catalytic (GCLC) using HepaRG (AID 2283498)
How it was run: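 Read-out is GCLC transcript level by Fluidigm-based TaqMan qRT-PCR, normalized to three housekeeping genes and fitted in both directions relative to 0.5% DMSO. Human HepaRG cells received chemicals for 48 h, up to 100 uM.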

[15] = read-out: growth arrest and DNA damage 45 (GADD45G), GADD45G (gene 10912); assay: LTEA_HepaRG_GADD45G: Life Technologies and Expression Analysis (LTEA) Assay for growth arrest and DNA damage 45 (GADD45G) using HepaRG (AID 2283499)
How it was run: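 Concentration-response in HepaRG: 48 h dosing, 0.5% DMSO, highest level 100 uM. GADD45G expression by qRT-PCR, normalised to endogenous controls; bidirectional fit to DMSO.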

Measured: AC50

Chain of Cytochrome P450 2C19 (Homo sapiens) (P33261 whole entry, looked up): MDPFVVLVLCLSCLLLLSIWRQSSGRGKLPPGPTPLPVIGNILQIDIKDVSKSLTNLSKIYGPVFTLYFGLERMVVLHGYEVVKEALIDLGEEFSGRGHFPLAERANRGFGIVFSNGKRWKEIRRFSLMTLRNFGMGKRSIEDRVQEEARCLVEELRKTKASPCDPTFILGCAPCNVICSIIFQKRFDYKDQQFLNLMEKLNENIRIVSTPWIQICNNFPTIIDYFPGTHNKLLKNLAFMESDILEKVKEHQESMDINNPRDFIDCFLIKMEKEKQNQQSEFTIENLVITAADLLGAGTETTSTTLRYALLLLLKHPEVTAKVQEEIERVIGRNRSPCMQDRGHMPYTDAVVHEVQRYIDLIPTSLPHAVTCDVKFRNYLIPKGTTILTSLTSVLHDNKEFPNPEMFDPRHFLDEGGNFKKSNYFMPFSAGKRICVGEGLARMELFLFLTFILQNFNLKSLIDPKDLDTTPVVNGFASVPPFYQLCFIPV
Chain of Cytochrome P450 3A7 (Homo sapiens) (P24462 whole entry, looked up): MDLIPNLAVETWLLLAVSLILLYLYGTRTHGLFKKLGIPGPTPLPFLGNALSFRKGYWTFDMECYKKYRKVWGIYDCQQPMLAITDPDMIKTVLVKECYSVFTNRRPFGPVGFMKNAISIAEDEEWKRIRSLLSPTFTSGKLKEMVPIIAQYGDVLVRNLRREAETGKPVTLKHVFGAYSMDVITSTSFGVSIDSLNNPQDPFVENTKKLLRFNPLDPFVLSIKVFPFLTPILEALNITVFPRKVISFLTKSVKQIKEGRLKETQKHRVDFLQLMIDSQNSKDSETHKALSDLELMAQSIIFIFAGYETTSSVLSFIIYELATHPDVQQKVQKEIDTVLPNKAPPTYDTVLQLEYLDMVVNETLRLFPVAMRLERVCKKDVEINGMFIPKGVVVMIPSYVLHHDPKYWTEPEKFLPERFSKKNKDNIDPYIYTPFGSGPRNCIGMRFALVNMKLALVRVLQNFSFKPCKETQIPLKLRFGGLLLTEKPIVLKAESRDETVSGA
Chain of Cytochrome P450 3A4 (Homo sapiens) (P08684 whole entry, looked up): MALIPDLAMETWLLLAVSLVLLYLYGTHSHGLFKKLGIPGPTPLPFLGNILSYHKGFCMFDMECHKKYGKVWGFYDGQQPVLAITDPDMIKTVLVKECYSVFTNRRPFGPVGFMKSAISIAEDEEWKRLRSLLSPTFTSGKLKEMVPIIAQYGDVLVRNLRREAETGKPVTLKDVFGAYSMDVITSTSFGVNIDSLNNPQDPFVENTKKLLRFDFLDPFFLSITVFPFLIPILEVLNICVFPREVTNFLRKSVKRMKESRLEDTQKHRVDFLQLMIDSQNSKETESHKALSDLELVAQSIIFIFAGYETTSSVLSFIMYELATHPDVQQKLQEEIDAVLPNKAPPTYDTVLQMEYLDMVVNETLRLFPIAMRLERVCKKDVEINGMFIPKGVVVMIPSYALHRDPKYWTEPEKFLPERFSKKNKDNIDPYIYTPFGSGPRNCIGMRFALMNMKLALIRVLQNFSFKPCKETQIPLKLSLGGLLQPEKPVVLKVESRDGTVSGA

O=C(CCl)c1ccccc1
active: [3] 50 µM
inactive: all other assays above

O=[N+]([O-])c1ccc(Cl)cc1
inactive: all assays above

N#CCCCCC#N
active: [3] 50 µM
inactive: all other assays above

— PubChem BioAssay (EPA / NIEHS)
